Experiment [1] can be described thus: inhibitors of TNFa-induced NFkB p65 translocation, primary screen, imaging, HUVEC, MLSMR starter and 10KST1 sets (AID 438;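 active = inhibition above 20% together with a positive visual image hit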;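 note: compound added about 3h40 before a 20 min TNFalpha stimulation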;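 for inhibition: signal is the nuclear over cytoplasmic p65 intensity ratio per well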). As to conditions: HUVEC TNFa-induced p65 nuclear translocation; cell count: measured here: nuclei count (cytotoxicity indicator), at 2.08 µM; inhibition: at 2 µM, stronger effect = higher value, 0% TNFa-plus-vehicle, 100% no-TNFa wells.
Experiment [2] in a line: reduction of polyQ htt aggregates in cells – imaging, exon1htt(103Q)mCFP cells, high-content imaging, primary screen (AID 483;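 active = visual image review flags a hit and inhibition of aggregation exceeds 20%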;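 note: compound exposure lasted 3 days before fixation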;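 for nuclei count: percent of the per-plate median nuclei count of sample wells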). As to conditions: exon1htt(103Q)mCFP cell line, aggregate imaging, at 2 µM; inhibition of aggregation: stronger effect = higher value; nuclei count: measured here: cell count, toxicity.
Experiment [3] in a line: endothelial E-selectin expression blockers – imaging, HUVEC, immunofluorescence, MLSMR starter and 10KST1 sets, primary screen (AID 487).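 For inhibition: signal is fraction of cell area covered by stained E-selectin grains.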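 For nuclei count: 100% = median nuclei count of all wells on the same plate.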 As to conditions: HUVEC TNFalpha-induced E-selectin immunofluorescence imaging, at 2 µM; inhibition: stronger effect = higher value; nuclei count: measured here: cell number, toxicity.
Experiment [4] deals with Voltage-gated potassium channel subunit beta-2 (Rattus norvegicus) (UniProt P62483). The experiment in a line: inhibitors of rat Kvbeta2 reductase activity – biochemical, NADPH fluorescence, primary screen (AID 622;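 active = fluorescence slope higher than the sample average by over 3 SD, cut at about -0.22 in these data, passing the limit was not always enough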;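 note: slope of raw intensity against log time taken from 70 to 1610 s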). The settings on record: recombinant KvBeta, 4-cyanobenzaldehyde reduction, at 10 µM, stronger effect = higher value.
Sequence of Voltage-gated potassium channel subunit beta-2 (Rattus norvegicus) (P62483 whole entry, looked up): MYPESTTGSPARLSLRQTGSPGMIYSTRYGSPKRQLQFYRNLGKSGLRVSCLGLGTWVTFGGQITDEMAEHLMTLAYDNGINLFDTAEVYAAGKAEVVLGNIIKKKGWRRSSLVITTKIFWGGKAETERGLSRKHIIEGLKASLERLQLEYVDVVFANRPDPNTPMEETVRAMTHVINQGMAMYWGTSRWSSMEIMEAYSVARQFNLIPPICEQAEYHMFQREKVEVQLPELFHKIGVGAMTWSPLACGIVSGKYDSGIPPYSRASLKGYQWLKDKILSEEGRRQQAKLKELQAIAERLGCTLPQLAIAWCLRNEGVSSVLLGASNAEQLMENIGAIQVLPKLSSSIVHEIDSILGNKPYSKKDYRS
Experiment [5] shares this target. The experiment is described as follows: enhancers of rat Kvbeta2 NADPH turnover – biochemical, NADPH fluorescence, primary screen (AID 623;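 active = NADPH fluorescence slope more negative than the mean of all samples by about 3 SD, 99.7% confidence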;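 note: fluorescence intensity change per second fitted from 20 to 320 s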). As to conditions: Recombinant KvBeta, NADPH fluorescence decrease slope, 10 min; at 10 µM; stronger effect = lower value.
Experiment [6] deals with Alpha-2C adrenergic receptor (Homo sapiens) (UniProt P18825). The experiment in a line: compounds altering alpha2C-coupled GIRK flux – cell-based, HEK293 alpha2C/GIRK1/2, thallium flux, primary screen (AID 624;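 active = fluorescence slope after compound addition differing from the mean of all screened samples at 99.7% confidence, in either direction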;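 note: slope of fluorescence ratio to pre-addition baseline per second over 15 to 24 s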). The settings on record: thallium flux BTC fluorescence, at 10 µM, actives lie on both sides.
Sequence of Alpha-2C adrenergic receptor (Homo sapiens) (P18825 whole entry, looked up): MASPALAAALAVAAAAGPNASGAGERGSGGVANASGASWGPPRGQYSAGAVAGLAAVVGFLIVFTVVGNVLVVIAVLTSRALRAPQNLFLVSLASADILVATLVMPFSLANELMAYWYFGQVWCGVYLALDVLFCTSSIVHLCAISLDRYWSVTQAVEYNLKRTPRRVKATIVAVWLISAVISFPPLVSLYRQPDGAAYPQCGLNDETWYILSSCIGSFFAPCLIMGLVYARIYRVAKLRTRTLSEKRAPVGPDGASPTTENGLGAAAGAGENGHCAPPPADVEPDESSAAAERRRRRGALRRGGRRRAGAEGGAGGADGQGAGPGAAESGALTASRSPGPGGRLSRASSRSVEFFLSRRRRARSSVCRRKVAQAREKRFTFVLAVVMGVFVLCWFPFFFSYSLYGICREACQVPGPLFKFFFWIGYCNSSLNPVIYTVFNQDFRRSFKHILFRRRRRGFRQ
A short description of experiment [7]: blockers of RIG-like receptor reporter activation – cell-based, Sendai virus stimulus, luciferase, 10K MLSCN set, TLR/RLR signaling modifier project, primary screen (AID 602276;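 active = inhibition at or above 50% at 10 µM; inactive = inhibition below 50%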;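 note: firefly luciferase from ISG56 promoter only with Renilla not read in this screen; 0% = Sendai virus plus DMSO and 100% = medium plus DMSO without virus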). As to conditions: HEK293 RL24 IRF3 luciferase reporter, at 10 µM, stronger effect = higher value. A general note: A reporter such as luciferase makes a cellular process visible.
Experiment [8] can be described thus: TLR3 IRF3 reporter activation blockers – cell-based, poly I:C stimulus, luciferase, 10K MLSCN set, primary screen (AID 602277;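 active = inhibition of the reporter signal at or above 50%; inactive = inhibition below 50%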). As to conditions: HEK293-TLR3 RL24 IRF3 luciferase reporter, at 10 µM, stronger effect = higher value.

SMILES strings stand for the structures. Calls of active or inactive are those of the source.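 Rule for the calls, unless noted: active = visually confirmed hit in the image check and inhibition above 20%; inconclusive = visually confirmed hit but inhibition not above 20%; inactive = no visual hit in the image check.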

As a reminder, the inhibition is the drop in the measured response relative to a control, in per cent. Regarding `CCc1ccccc1NC(=O)c1ccoc1C`, in experiment [1], the cell count is 399. The inhibition in experiment [1] was 2.4% (inactive); in experiment [3] it was -12.3% (inactive); in experiment [7] it was 13.9% (inactive); in experiment [8], 17.6% (inactive). Moreover, in experiment [2], the inhibition of aggregation was 0.7% (inactive). Also, the values for the nuclei count in experiment [2] and in experiment [3] were 97.9% and 99.5%, respectively. The fluorescence slope in experiment [4] is -0.493 (inactive). Besides, in experiment [5], the NADPH fluorescence slope was -5.8e-05 (inactive). For the same molecule, in experiment [6], the slope is 0.00456 (inactive).

Turning to `CCN1C(=O)c2ccccc2S(=O)c2ccc(C(=O)NC3CC3)cc21` (centres undefined), the cell count in experiment [1] turned out to be 533. For the same molecule, the inhibition was 0.6% (inactive) in experiment [1], 6.3% (inactive) in experiment [3], 17.3% (inactive) in experiment [7] and 24% (inactive) in experiment [8]. Besides, the inhibition of aggregation in experiment [2] was 20.1% (inactive). For the same molecule, the figures for the nuclei count in experiment [2] and in experiment [3] were 74.1% and 104%, respectively. Further, in experiment [4], the fluorescence slope is -0.505 (inactive). For the same molecule, in experiment [5], the NADPH fluorescence slope was -2.6e-05 (inactive). Also, the slope in experiment [6] was 0.0077 (inactive).

Consider `Cc1ccc(-n2ncc(C(=O)N3CCc4ccccc4C3)c2NC(=O)c2ccco2)cc1C`, for which the cell count in experiment [1] was determined as 425. Besides, the inhibition in experiment [1] was 10.2% (inactive); in experiment [3], 0.3% (inactive); in experiment [7] it was 2.03% (inactive); in experiment [8], 20.1% (inactive). In experiment [2], the inhibition of aggregation is -0.3% (inactive). The nuclei count in experiment [2] was 100%; in experiment [3], 114%. Besides, in experiment [4], the fluorescence slope was -0.415 (inactive). Also, in experiment [5], the NADPH fluorescence slope is -9.8e-05 (inactive). Besides, in experiment [6], the slope was 0.00658 (inactive).

As for `CC1(C)CC(=O)c2cnc(NC(=O)Cc3ccc(Cl)cc3)nc2C1`, the cell count in experiment [1] was determined as 382. Moreover, the inhibition in experiment [1] is -0.3% (inactive); in experiment [3], -20.1% (inactive); in experiment [7], -25% (inactive); in experiment [8], 18.3% (inactive). In addition, in experiment [2], the inhibition of aggregation was -0.3% (inactive). For the same molecule, the figures for the nuclei count in experiment [2] and in experiment [3] were 97.2% and 115%, respectively. Besides, in experiment [4], the fluorescence slope was -0.485 (inactive). Moreover, the NADPH fluorescence slope in experiment [5] was -4.8e-05 (inactive). Also, in experiment [6], the slope was 0.00659 (inactive).

Take `CCN(Cc1nc2ccccc2c(=O)[nH]1)Cc1cc(=O)oc2cc(C)c(C)cc12`: the cell count in experiment [1] came out at 288. In addition, the inhibition in experiment [1] was 6.6% (inactive); in experiment [3] it was -33.2% (inactive); in experiment [7], 5.41% (inactive); in experiment [8], 8.19% (inactive). The inhibition of aggregation in experiment [2] was 0.4% (inactive). Moreover, the nuclei count came to 107% in experiment [2] and 126% in experiment [3]. Also, in experiment [4], the fluorescence slope is -0.435 (inactive). Besides, in experiment [5], the NADPH fluorescence slope was -4.6e-05 (inactive). Also, in experiment [6], the slope was 0.00456 (inactive).

Turning to `COc1cc(NC(=O)c2cc(CC(C)C)on2)c(OC)cc1Cl`, the cell count in experiment [1] was 558. Also, the inhibition in experiment [1] is -6% (inactive); in experiment [3], -15.3% (inactive); in experiment [7], 10.7% (inactive); in experiment [8], 46.6% (inactive). Also, the inhibition of aggregation in experiment [2] was 13.1% (inactive). The nuclei count in experiment [2] was 95.8%; in experiment [3], 106%. In addition, the fluorescence slope in experiment [4] is -0.575 (inactive). The NADPH fluorescence slope in experiment [5] is 5.1e-07 (inactive). The slope in experiment [6] is 0.00662 (inactive).

As to `Cc1ccc(/C=c2\s/c(=C(/C#N)C(=O)N3CCCC3)n(Cc3ccco3)c2=O)s1`, the cell count in experiment [1] worked out at 627. Also, the inhibition in experiment [1] is 2.8% (inactive); in experiment [3], -28.1% (inactive); in experiment [7], 16.4% (inactive); in experiment [8], -21.1% (inactive). Moreover, the inhibition of aggregation in experiment [2] is -17.3% (inactive). Further, the nuclei count in experiment [2] came out at 101%; in experiment [3] it was 136%. For the same molecule, the fluorescence slope in experiment [4] is -0.59 (inactive). Also, the NADPH fluorescence slope in experiment [5] is 2e-05 (inactive). In experiment [6], the slope was 0.00315 (inactive).

In the case of `Cc1cc(C(=O)CSc2nnc(-c3ccco3)o2)c(C)n1CC1COc2ccccc2O1` (centres undefined), the cell count in experiment [1] came out at 393. Besides, the inhibition in experiment [1] is 0% (inactive); in experiment [3] it was -115% (inactive); in experiment [7], 9.81% (inactive); in experiment [8] it was 3.57% (inactive). Moreover, the inhibition of aggregation in experiment [2] is 15.2% (inactive). Besides, the nuclei count in experiment [2] came to 90.2%; in experiment [3] it was 105%. Besides, the fluorescence slope in experiment [4] was -0.516 (inactive). Moreover, in experiment [5], the NADPH fluorescence slope is -2.2e-05 (inactive). The slope in experiment [6] is 0.00446 (inactive).

Turning to `CC(C)N1C(=O)C2C(C(=O)NC3CCCCC3)C3C=CC2(O3)C1C(=O)NC1CCCC1` (centres undefined), the cell count in experiment [1] was determined as 371. Besides, the inhibition was 4.3% (inactive) in experiment [1], -58.1% (inactive) in experiment [3], 8.4% (inactive) in experiment [7] and 18.1% (inactive) in experiment [8]. In experiment [2], the inhibition of aggregation was 23% (inactive). Besides, the nuclei count in experiment [2] and in experiment [3] was 101% in each case. For the same molecule, the fluorescence slope in experiment [4] is -0.366 (inactive). Besides, the NADPH fluorescence slope in experiment [5] was 3.1e-05 (inactive). The slope in experiment [6] was 0.00675 (inactive).

In the case of `Cn1c(-c2ccc(F)cc2)cnc1SCC(=O)Nc1ccccc1N1CCOCC1`, in experiment [1], the cell count came to 458. Also, the inhibition in experiment [1] is 1.4% (inactive); in experiment [3], -76.1% (inactive); in experiment [7] it was -29.2% (inactive); in experiment [8], -99% (inactive). For the same molecule, the inhibition of aggregation in experiment [2] was 53.7% (active). Moreover, the results for the nuclei count in experiment [2] and in experiment [3] were 63.3% and 90.4%, respectively. Moreover, in experiment [4], the fluorescence slope is -0.31 (inactive). Moreover, in experiment [5], the NADPH fluorescence slope is -2.7e-05 (inactive). Moreover, the slope in experiment [6] is 0.00572 (inactive).

Turning to `Cc1cc2ccccn2c1C(=O)c1ccncc1`, the cell count in experiment [1] came to 602. Further, the inhibition in experiment [1] is -0.6% (inactive); in experiment [3] it was -1.7% (inactive); in experiment [7], 11% (inactive); in experiment [8], -0.108% (inactive). Moreover, in experiment [2], the inhibition of aggregation is 11.7% (inactive). For the same molecule, the figures for the nuclei count in experiment [2] and in experiment [3] were 77.4% and 111%, respectively. The fluorescence slope in experiment [4] was -0.62 (inactive). Moreover, in experiment [5], the NADPH fluorescence slope is 9.9e-07 (inactive). For the same molecule, the slope in experiment [6] was 0.00577 (inactive).

Take `Cc1noc(C)c1C(=O)Nc1ccc(Cl)cc1C(F)(F)F`: in experiment [1], the cell count came to 327. Also, the inhibition in experiment [1] is -13.5% (inactive); in experiment [3] it was -6% (inactive); in experiment [7] it was 17.2% (inactive); in experiment [8] it was 18% (inactive). In experiment [2], the inhibition of aggregation was 1.7% (inactive). The figures for the nuclei count in experiment [2] and in experiment [3] were 99.5% and 102%, respectively. Besides, the fluorescence slope in experiment [4] was -0.625 (inactive). The NADPH fluorescence slope in experiment [5] is -1e-05 (inactive). In addition, in experiment [6], the slope is 0.0031 (inactive).

Take `CCn1c(SCC(=O)c2ccc(F)cc2)nnc1-c1ccoc1C`: the cell count in experiment [1] worked out at 423. Besides, the inhibition in experiment [1] is -19.4% (inactive); in experiment [3], -50.4% (inactive); in experiment [7] it was 6.99% (inactive); in experiment [8], 11.7% (inactive). The inhibition of aggregation in experiment [2] was -1.3% (inactive). For the same molecule, the nuclei count in experiment [2] came to 78%; in experiment [3] it was 103%. Moreover, in experiment [4], the fluorescence slope was -0.607 (inactive). Further, the NADPH fluorescence slope in experiment [5] is 1.4e-05 (inactive). For the same molecule, the slope in experiment [6] is 0.00696 (inactive).

Turning to `CCOc1ccc(C2CC(=O)NC3=C2C(=O)CCC3)cc1Cl` (centres undefined), the cell count in experiment [1] is 481. Besides, the inhibition was 10% (inactive) in experiment [1], -1.1% (inactive) in experiment [3], 5.45% (inactive) in experiment [7] and 13.2% (inactive) in experiment [8]. The inhibition of aggregation in experiment [2] is 5.5% (inactive). In addition, the nuclei count is 106% in experiment [2] and 110% in experiment [3]. In addition, the fluorescence slope in experiment [4] is -0.407 (inactive). Further, in experiment [5], the NADPH fluorescence slope was -3.2e-05 (inactive). Also, the slope in experiment [6] was 0.00268 (inactive).

Values taken from PubChem BioAssay.
